# Source: article PMC7862700, “An all-to-all approach to the identification of sequence-specific readers for epigenetic DNA modifications on cytosine”
# Tests used:
# Assay in all cases: DAPPL (digital affinity profiling via proximity ligation, sequencing); 10 mM Tris-HCl pH 7.5, 50 mM NaCl, 1 mM DTT, 4% glycerol, room temperature, 30 min; GST-TFs on glutathione beads, 16-mer random dsDNA library, 0.1% formaldehyde crosslink after washing; high values mean tight binding
# FLI1 = target: T1, FLI1 (Homo sapiens, UniProt Q01543 1-452); details: protein: recombinant; tags: N-terminal GST; dsDNA, one strand shown
# T1 sequence: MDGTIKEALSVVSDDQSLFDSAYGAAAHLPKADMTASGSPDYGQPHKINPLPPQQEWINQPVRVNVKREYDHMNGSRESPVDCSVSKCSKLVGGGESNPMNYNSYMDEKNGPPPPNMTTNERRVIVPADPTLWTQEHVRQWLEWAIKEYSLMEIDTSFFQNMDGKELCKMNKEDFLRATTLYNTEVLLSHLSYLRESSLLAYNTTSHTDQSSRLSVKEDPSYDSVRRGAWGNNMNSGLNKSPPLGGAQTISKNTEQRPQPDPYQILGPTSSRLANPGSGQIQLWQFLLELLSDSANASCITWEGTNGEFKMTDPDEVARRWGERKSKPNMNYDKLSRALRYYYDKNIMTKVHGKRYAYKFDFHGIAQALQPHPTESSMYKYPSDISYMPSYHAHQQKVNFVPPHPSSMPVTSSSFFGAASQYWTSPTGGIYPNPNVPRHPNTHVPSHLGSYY
# Procedure, shortened: (§1)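 A tag-only sample was pooled with DNA-barcoded human transcription factors that had been expressed in yeast as GST fusions and captured on glutathione beads. The pools were incubated for 30 min at room temperature with 200 nmole of a random double-stranded 16-mer DNA library in Tris/NaCl/DTT/glycerol buffer, then washed, crosslinked with 0.1% formaldehyde, proximity-ligated (BsaI/T4 ligase, 1 h, 37 °C), PCR-amplified and sequenced on an Illumina NextSeq500. Binding signal is each hexamer's read frequency for a factor divided by its frequency for the tag-only sample.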
# ELK1 = target: T2, ELK1 (Homo sapiens, UniProt P19419 1-428); details: protein: recombinant; tags: N-terminal GST; dsDNA, one strand shown
# T2 sequence: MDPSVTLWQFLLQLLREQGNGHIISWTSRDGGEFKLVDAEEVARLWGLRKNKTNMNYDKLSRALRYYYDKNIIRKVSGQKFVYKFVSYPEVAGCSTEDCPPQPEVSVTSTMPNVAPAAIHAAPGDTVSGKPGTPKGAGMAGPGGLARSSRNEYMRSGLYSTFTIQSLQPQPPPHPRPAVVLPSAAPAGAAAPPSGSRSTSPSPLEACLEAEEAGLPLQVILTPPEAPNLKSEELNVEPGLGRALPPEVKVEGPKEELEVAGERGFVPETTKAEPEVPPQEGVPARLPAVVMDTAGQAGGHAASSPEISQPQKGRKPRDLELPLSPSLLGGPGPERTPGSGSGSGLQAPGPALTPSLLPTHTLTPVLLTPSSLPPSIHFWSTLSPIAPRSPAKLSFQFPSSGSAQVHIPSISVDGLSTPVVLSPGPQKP
# Procedure, shortened: as §1
# GABPA = target: T3, GABPA (Homo sapiens, UniProt Q06546 1-454); details: protein: recombinant; tags: N-terminal GST; dsDNA, one strand shown
# T3 sequence: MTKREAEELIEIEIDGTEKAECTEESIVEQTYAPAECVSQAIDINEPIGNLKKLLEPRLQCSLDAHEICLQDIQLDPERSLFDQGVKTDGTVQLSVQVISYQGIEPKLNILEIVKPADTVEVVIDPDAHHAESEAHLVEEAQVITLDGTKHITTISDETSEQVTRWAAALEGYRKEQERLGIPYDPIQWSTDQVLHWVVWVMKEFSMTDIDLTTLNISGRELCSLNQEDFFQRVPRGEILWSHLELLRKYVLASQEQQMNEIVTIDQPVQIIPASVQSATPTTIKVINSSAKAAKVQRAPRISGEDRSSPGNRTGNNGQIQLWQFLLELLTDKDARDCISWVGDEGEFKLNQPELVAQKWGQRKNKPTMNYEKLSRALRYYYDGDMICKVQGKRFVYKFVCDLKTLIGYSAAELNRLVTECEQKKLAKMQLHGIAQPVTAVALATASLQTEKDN
# Procedure, shortened: as §1
# ERG = target: T4, ERG (Homo sapiens, UniProt P11308 1-479); details: protein: recombinant; tags: N-terminal GST; dsDNA, one strand shown
# T4 sequence: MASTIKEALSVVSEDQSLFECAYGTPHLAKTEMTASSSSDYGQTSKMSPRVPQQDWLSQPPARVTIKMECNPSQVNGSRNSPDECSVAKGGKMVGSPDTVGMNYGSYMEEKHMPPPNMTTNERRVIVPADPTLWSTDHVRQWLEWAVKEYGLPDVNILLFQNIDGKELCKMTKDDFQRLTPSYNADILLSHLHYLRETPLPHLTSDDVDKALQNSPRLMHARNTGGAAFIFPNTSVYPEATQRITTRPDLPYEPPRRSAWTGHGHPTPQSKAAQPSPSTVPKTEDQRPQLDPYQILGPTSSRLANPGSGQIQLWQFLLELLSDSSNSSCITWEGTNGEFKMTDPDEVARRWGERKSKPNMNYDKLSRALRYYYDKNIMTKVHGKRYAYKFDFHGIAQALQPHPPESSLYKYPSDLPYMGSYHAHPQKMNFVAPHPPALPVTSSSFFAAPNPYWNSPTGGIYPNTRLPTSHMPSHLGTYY
# Procedure, shortened: as §1
# ELF1 = ELF1 (Homo sapiens, UniProt P32519 1-619); details: protein: recombinant; tags: N-terminal GST; dsDNA, one strand shown
# Sequence of ELF1 (P32519 whole entry): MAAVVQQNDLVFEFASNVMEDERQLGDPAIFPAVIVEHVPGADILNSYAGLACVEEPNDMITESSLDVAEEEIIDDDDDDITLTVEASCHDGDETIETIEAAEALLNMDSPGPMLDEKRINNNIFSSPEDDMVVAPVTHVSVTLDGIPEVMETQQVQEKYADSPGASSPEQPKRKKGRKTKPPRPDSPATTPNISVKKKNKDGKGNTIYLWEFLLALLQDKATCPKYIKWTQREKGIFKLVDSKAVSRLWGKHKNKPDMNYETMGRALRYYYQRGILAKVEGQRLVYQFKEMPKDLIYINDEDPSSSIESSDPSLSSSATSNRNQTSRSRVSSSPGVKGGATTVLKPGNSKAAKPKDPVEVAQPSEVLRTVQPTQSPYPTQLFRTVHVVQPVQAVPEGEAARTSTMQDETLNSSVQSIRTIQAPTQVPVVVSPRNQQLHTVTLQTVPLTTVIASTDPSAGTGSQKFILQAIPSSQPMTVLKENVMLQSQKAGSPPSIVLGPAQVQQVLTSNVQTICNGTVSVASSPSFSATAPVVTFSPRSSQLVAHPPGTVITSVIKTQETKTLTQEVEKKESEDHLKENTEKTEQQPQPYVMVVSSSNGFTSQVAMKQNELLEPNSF
# Procedure, shortened: as §1
# EHF = target: T5, EHF (Homo sapiens, UniProt Q9NZC4 1-300); details: protein: recombinant; tags: N-terminal GST; dsDNA, one strand shown
# T5 sequence: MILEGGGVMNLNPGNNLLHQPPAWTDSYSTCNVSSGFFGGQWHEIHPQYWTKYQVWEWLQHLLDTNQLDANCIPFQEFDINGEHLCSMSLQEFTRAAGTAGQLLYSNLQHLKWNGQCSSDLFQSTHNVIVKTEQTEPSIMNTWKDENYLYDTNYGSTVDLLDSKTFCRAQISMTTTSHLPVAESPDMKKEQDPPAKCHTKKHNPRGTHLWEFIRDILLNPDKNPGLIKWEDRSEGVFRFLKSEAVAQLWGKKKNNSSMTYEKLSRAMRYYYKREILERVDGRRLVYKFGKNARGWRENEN
# Procedure, shortened: as §1
# SPI1 = SPI1 (Homo sapiens, UniProt P17947 1-270); details: protein: recombinant; tags: N-terminal GST; dsDNA, one strand shown
# Procedure, shortened: as §1
# SPIB = SPIB (Homo sapiens, UniProt Q01892 1-262); details: protein: recombinant; tags: N-terminal GST; dsDNA, one strand shown
# Sequence of SPIB (Q01892 whole entry): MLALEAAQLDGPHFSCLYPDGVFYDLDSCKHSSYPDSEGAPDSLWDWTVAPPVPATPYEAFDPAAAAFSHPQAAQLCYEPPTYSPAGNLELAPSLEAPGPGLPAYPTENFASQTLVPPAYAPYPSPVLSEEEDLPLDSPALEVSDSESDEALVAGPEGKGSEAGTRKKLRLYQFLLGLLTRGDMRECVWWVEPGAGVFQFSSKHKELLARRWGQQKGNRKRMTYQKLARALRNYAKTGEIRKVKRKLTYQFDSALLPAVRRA
# Procedure, shortened: as §1
# ELK3 = target: T6, ELK3 (Homo sapiens, UniProt P41970 1-407); details: protein: recombinant; tags: N-terminal GST; dsDNA, one strand shown
# T6 sequence: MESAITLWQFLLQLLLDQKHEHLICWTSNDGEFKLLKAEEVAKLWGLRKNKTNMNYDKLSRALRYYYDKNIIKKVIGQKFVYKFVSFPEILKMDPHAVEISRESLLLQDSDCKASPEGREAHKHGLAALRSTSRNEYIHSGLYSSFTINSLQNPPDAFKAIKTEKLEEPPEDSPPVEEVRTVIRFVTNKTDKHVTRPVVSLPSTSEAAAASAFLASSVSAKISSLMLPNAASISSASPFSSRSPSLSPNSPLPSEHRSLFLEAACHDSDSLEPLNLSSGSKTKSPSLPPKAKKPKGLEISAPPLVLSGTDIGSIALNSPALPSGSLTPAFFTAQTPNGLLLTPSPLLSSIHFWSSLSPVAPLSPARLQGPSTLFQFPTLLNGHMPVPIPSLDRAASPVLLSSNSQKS
# Procedure, shortened: as §1
# FEV = target: T7, FEV (Homo sapiens, UniProt Q99581 1-238); details: protein: recombinant; tags: N-terminal GST; dsDNA, one strand shown
# T7 sequence: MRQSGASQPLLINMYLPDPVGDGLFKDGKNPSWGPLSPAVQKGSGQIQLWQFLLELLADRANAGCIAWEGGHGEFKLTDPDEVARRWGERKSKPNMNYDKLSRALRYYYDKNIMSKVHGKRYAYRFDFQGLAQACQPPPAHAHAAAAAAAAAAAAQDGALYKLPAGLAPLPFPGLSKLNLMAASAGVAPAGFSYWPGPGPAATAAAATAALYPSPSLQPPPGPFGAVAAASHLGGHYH
# Procedure, shortened: as §1
# ETV5 = ETV5 (Homo sapiens, UniProt P41161 1-510); details: protein: recombinant; tags: N-terminal GST; dsDNA, one strand shown
# Sequence of ETV5 (P41161 whole entry): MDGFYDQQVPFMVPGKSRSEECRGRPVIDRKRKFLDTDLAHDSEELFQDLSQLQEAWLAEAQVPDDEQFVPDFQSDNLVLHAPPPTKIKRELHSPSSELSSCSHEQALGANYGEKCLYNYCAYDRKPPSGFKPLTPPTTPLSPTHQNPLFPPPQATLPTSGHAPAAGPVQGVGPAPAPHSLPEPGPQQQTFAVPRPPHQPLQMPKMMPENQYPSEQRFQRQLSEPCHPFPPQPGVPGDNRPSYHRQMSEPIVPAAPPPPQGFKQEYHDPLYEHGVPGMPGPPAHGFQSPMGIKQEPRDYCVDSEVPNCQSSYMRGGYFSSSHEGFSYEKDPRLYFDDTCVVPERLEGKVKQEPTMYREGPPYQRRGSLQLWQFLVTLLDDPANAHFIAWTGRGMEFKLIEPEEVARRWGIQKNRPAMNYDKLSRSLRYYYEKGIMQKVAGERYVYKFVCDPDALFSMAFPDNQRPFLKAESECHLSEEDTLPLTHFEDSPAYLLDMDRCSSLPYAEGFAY
# Procedure, shortened: as §1
# HSF1 = HSF1 (Homo sapiens, UniProt Q00613 1-529); details: protein: recombinant; tags: N-terminal GST; chain copies: 3; dsDNA, one strand shown
# Sequence of HSF1 (Q00613 whole entry): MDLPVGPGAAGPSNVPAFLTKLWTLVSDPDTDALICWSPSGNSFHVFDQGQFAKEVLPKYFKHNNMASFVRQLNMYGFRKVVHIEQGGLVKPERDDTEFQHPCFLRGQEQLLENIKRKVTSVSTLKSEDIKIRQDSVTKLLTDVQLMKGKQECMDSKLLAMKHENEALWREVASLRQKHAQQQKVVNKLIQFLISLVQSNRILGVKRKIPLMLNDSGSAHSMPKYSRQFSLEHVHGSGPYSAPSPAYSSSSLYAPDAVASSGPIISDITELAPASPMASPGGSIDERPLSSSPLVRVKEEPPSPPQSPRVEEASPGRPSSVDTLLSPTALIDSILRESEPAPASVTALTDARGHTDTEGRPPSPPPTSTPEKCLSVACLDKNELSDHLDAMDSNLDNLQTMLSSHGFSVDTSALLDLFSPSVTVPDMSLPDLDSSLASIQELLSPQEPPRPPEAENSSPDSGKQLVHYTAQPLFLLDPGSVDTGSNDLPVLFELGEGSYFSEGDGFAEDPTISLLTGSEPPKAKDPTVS
# Procedure, shortened: as §1
# SPIC = target: T8, SPIC (Homo sapiens, UniProt Q8N5J4 1-248); details: protein: recombinant; tags: N-terminal GST; dsDNA, one strand shown
# T8 sequence: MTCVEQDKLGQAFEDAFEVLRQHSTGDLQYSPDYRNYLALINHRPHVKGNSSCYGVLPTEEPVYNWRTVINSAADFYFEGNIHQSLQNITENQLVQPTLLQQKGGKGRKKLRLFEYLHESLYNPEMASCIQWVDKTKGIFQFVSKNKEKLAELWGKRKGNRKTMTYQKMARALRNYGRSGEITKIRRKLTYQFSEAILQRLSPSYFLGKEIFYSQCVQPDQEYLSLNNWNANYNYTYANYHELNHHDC
# Procedure, shortened: as §1
# ELF4 = ELF4 (Homo sapiens, UniProt Q99607 1-663); details: protein: recombinant; tags: N-terminal GST; dsDNA, one strand shown
# Sequence of ELF4 (Q99607 whole entry): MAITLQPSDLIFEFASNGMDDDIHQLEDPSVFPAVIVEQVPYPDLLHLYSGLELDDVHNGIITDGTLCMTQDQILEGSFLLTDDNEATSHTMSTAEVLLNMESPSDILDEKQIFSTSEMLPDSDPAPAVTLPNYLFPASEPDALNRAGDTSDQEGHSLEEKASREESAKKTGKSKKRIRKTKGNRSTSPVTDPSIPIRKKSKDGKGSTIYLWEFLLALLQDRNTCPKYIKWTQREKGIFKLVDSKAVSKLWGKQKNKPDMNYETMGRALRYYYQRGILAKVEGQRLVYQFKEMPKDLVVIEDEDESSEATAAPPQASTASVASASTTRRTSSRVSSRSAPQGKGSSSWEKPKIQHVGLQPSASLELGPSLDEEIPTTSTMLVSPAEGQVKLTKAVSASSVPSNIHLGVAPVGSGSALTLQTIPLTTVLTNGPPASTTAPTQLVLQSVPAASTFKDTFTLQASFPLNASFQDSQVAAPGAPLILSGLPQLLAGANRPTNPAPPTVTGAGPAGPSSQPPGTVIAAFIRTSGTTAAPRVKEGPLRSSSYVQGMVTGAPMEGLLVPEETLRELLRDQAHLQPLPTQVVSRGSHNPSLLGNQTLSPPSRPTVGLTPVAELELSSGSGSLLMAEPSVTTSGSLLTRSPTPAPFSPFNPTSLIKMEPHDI
# Procedure, shortened: as §1
# ELK4 = target: T9, ELK4 (Homo sapiens, UniProt P28324-2 1-405); details: protein: recombinant; tags: N-terminal GST; dsDNA, one strand shown
# T9 sequence: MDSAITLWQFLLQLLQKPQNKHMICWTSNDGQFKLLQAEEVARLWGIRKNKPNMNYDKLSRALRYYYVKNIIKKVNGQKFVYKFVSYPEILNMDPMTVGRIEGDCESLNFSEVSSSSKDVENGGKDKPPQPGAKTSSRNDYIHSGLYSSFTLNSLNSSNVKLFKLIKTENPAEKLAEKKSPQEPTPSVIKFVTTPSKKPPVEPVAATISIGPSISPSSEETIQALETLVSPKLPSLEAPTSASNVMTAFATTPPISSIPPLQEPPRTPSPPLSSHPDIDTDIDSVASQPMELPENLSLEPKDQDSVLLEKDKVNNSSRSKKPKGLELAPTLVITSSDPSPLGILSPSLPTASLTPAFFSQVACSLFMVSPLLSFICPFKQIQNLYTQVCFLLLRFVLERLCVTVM
# Procedure, shortened: as §1
# ETV2 = target: T10, ETV2 (Homo sapiens, UniProt O00321 1-342); details: protein: recombinant; tags: N-terminal GST; dsDNA, one strand shown
# T10 sequence: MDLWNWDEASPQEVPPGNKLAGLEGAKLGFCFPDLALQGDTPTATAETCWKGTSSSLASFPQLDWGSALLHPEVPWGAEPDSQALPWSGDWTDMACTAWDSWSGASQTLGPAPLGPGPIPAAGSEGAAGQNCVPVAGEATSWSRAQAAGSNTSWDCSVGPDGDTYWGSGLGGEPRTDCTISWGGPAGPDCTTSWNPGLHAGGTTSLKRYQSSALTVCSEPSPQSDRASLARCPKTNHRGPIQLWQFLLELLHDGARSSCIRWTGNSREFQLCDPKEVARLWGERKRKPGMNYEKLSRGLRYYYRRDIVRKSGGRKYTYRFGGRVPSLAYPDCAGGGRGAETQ
# Procedure, shortened: as §1
# ELF3 = target: T11, ELF3 (Homo sapiens, UniProt P78545 1-371); details: protein: recombinant; tags: N-terminal GST; dsDNA, one strand shown
# T11 sequence: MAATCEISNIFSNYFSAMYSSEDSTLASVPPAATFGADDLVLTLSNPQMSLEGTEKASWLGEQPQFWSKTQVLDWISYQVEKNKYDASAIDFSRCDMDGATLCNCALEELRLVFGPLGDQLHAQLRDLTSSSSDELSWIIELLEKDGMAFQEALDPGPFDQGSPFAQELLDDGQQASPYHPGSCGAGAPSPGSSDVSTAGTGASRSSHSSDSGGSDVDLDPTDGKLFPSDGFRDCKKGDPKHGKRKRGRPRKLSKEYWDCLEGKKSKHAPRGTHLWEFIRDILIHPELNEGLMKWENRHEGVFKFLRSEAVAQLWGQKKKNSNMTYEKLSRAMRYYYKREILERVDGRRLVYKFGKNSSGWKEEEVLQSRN
# Procedure, shortened: as §1
# CRX = CRX (Homo sapiens, UniProt O43186 1-299); details: protein: recombinant; tags: N-terminal GST; dsDNA, one strand shown
# Sequence of CRX (O43186 whole entry): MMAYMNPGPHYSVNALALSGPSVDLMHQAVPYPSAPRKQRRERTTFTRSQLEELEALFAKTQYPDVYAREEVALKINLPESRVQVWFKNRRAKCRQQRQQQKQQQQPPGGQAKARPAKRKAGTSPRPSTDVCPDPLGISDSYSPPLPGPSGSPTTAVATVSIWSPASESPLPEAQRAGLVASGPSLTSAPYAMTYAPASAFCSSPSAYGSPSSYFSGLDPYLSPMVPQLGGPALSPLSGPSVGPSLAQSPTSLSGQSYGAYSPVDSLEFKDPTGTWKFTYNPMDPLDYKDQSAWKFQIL
# Procedure, shortened: as §1
# ETV1 = ETV1 (Homo sapiens, UniProt P50549 1-477); details: protein: recombinant; tags: N-terminal GST; dsDNA, one strand shown
# Sequence of ETV1 (P50549 whole entry): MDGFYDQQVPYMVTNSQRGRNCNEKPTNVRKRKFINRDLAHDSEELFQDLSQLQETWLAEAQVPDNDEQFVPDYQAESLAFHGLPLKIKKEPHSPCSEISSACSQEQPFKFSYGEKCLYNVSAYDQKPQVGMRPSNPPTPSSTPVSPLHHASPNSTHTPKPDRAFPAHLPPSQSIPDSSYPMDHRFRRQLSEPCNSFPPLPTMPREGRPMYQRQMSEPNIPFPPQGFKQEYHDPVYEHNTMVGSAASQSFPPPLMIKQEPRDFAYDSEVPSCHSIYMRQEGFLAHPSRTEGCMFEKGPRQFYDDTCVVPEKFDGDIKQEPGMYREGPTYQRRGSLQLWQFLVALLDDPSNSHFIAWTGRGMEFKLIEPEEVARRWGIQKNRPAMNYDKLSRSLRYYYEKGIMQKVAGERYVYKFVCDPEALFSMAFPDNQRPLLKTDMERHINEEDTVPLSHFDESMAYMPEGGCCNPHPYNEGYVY
# Procedure, shortened: as §1
sequence,measurement,setting,value
GTTATT,binding signal,FLI1,"1.16 fold enrichment (6-mer frequency, TF over GST control)"
same,binding signal,ELK1,"1.23 fold enrichment (6-mer frequency, TF over GST control)"
same,binding signal,GABPA,"1.17 fold enrichment (6-mer frequency, TF over GST control)"
same,binding signal,ERG,"1.15 fold enrichment (6-mer frequency, TF over GST control)"
same,binding signal,ELF1,"1.05 fold enrichment (6-mer frequency, TF over GST control)"
same,binding signal,EHF,"1.08 fold enrichment (6-mer frequency, TF over GST control)"
same,binding signal,SPI1,"1.28 fold enrichment (6-mer frequency, TF over GST control)"
same,binding signal,SPIB,"1.09 fold enrichment (6-mer frequency, TF over GST control)"
same,binding signal,ELK3,"1.23 fold enrichment (6-mer frequency, TF over GST control)"
same,binding signal,FEV,"1.08 fold enrichment (6-mer frequency, TF over GST control)"
same,binding signal,ETV5,"1.26 fold enrichment (6-mer frequency, TF over GST control)"
same,binding signal,HSF1,"1.19 fold enrichment (6-mer frequency, TF over GST control)"
same,binding signal,SPIC,"1.29 fold enrichment (6-mer frequency, TF over GST control)"
same,binding signal,ELF4,"1.16 fold enrichment (6-mer frequency, TF over GST control)"
same,binding signal,ELK4,"1.17 fold enrichment (6-mer frequency, TF over GST control)"
same,binding signal,ETV2,"1.27 fold enrichment (6-mer frequency, TF over GST control)"
same,binding signal,ELF3,"1.22 fold enrichment (6-mer frequency, TF over GST control)"
same,binding signal,CRX,"1.32 fold enrichment (6-mer frequency, TF over GST control)"
same,binding signal,ETV1,"1.12 fold enrichment (6-mer frequency, TF over GST control)"
